In PubChem BioAssay (Tox21):
Records with an inconclusive call do not appear. Calls of active or inactive are those of the source. Unless noted, the call rests on the fitted dose curve.

Experiments:
[1] = Nuclear factor erythroid 2-related factor 2/antioxidant responsive element (Nrf2/ARE) small molecule agonists: qHTS cell viability counter screen in human keratinocytes (AID 1919968; active means well fitted curve in the direction sought with a large enough effect in the repeat runs; an effect the other way counts as inactive or inconclusive; further: nearly all actives have a fitted effect of over 55% in size)
Procedure, shortened: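 In human HaCaT keratinocytes stably expressing an ARE-driven luciferase, compound exposure lasted 23 h at 37 C under 5% CO2. Viable cells are quantified with a protease-based fluorogenic reagent (CellTiter-Fluor) read 1 h after addition.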

[2] = Nuclear factor erythroid 2-related factor 2/antioxidant responsive element (Nrf2/ARE) small molecule agonists: luciferase reporter gene qHTS assay in human keratinocytes (AID 1919969); further: nearly all actives have a fitted effect of over 35% in size
[3] = target: Gonadotropin-releasing hormone receptor (Homo sapiens) (UniProt P30968); assay: Human gonadotropin-releasing hormone receptor (GnRHR) small molecule agonists, calcium flux assay in GnRHR-HEK293 cells (AID 1920063); further: nearly all actives have a fitted effect of over 35% in size
Procedure, shortened: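 Intracellular calcium rise is the read-out: engineered human GnRHR HEK293 cells, dye-loaded, are exposed to DMSO-dissolved compounds and fluorescence at Ex/Em 480/540 is tracked for 3 min.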

[4] = target: KiSS-1 receptor (Homo sapiens) (UniProt Q969F8); assay: Human kisspeptin (KISS1R) small molecule agonists, calcium flux assay in KISS1R-HEK293 cells (AID 1920064; active means well fitted curve in the direction sought with a large enough effect in the repeat runs; an effect the other way counts as inactive or inconclusive)
Procedure, shortened: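 Concentration-response testing used 15 concentrations in triplicate on human KISS1R-expressing HEK293 cells. Calcium-dependent fluorescence (Ex/Em 480/540) was followed kinetically for 3 min after compound transfer.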

[5] = G protein-coupled receptor (GPCR) small molecule agonists, calcium flux assay: HEK293 wild type cell line counter screen (AID 1920065)
Procedure, shortened: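 Fluorescence intensity signals activation. After overnight (18 h) culture and a 1 h calcium dye load at 37 C, compounds are added by pin tool and the plate read at 480/540 nm for 3 min in 1 s steps.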

[6] = p53 small molecule agonists, cell-based qHTS assay with rat liver microsomes: qHTS cell viability counter screen (AID 1963580); further: nearly all actives have a fitted effect of over 45% in size
Procedure, shortened: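 Counter screen for cytotoxicity under metabolic activation: rat liver microsomes and NADPH, 0.5 mg/mL final each, added with compounds to p53RE-bla HCT-116 cells; 16 h at 37 C, then ATP luminescence read.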

[7] = p53 small molecule agonists, cell-based qHTS assay: qHTS cell viability counter screen (AID 1963581); further: nearly all actives have a fitted effect of over 45% in size
Procedure, shortened: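 Luminescence from CellTiter-Glo, reflecting ATP content, serves as the cytotoxicity measure; it is taken after the 2 h reporter substrate step in HCT-116 p53RE-bla cells dosed for 16 h at 37 C.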

[8] = cAMP Responsive Elements (CRE) small molecule agonists, cell-based qHTS assay (AID 1963590)
Procedure, shortened: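 Compound exposure lasted 3 h at 37 C/5% CO2 in CRE-bla HEK 293T cells grown in assay medium with 10% dialyzed FBS and 25 mM HEPES. Reporter signal came from LiveBLAzer B/G FRET substrate, 2 h, room temperature.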

[9] = cAMP Responsive Elements (CRE) small molecule antagonists, cell-based qHTS assay (AID 1963591; active means well fitted inhibition curve with a large enough effect in the signal ratio in the repeat runs, not every such curve was filed as active; the % refers to the signal ratio)
Procedure, shortened: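 Stimulation used NKH477 at a final 0.25 uM for 3 h in compound-treated CRE-bla HEK293T cells, seeded 18 h beforehand. Reporter activity was measured with LiveBLAzer B/G FRET substrate after 2 h at room temperature.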

[10] = target: D(2) dopamine receptor (Homo sapiens) (UniProt P14416); assay: Dopamine D2 receptor (DRD2) small molecule agonists, cell-based qHTS assay (AID 1963594); further: nearly all actives have a fitted effect of over 35% in size
Procedure, shortened: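 HEK293 cells stably expressing DRD2 were cultured 24 h at 37 C, then given Ro20-1724 (0.1 mM final) and compounds for 10 min at room temperature. NKH477 (200nM) was then added for 30 min. cAMP was read by HTRF.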

[11] = target: D(2) dopamine receptor (Homo sapiens) (UniProt P14416); assay: Dopamine D2 receptor (DRD2) small molecule antagonists, cell-based qHTS assay (AID 1963595; active means well fitted inhibition curve with a large enough effect in the signal ratio in the repeat runs, with a control signal flat; the % refers to the signal ratio)
Procedure, shortened: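 Antagonist mode in DRD2-HEK293 cells: after compound addition with 0.1 mM Ro20-1724, cells received quinpirole (12 nM) and NKH477 (200 nM) for 30 min at room temperature; HTRF cAMP read after 1 h detection.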

[12] = target: 5-hydroxytryptamine receptor 2A (Homo sapiens) (UniProt P28223); assay: 5-hydroxytryptamine receptor 2A (HTR2A) small molecule antagonists, cell-based qHTS assay (AID 1963586); further: nearly all actives have a fitted effect of over 45% in size
Procedure, shortened: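 CHO cells stably expressing human HTR2A were plated for 18 h at 37 C, then loaded with calcium dye for 1 h. Compounds were preincubated 5 min at room temperature before DOI (4 nM solution) was added. Kinetic fluorescence was read for 3 min.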

[13] = target: 5-hydroxytryptamine receptor 2A (Homo sapiens) (UniProt P28223); assay: 5-hydroxytryptamine receptor 2A (HTR2A) small molecule agonists, cell-based qHTS assay (AID 1963587); further: nearly all actives have a fitted effect of over 30% in size
Procedure, shortened: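 HTR2A-CHO cells, plated 18 h at 37 C/5% CO2, dye-loaded 1 h at 37 C; compounds in DMSO added by pin tool (agonist mode). Intracellular calcium flux read as kinetic fluorescence on FDSS over 2 min at 1 s intervals.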

[14] = target: Muscarinic acetylcholine receptor M1 (Homo sapiens) (UniProt P11229); assay: Cholinergic receptor muscarinic 1 (CHRM1) small molecule antagonists, cell-based qHTS assay (AID 1963588); further: nearly all actives have a fitted effect of over 40% in size
Procedure, shortened: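 Compounds were tested at 15 concentrations in three independent runs. Dye-loaded CHRM1-CHO cells were exposed 5 min at room temperature before stimulation by acetylcholine added at 50nM. Intracellular calcium was read kinetically on FDSS for 3 min.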

[15] = target: Muscarinic acetylcholine receptor M1 (Homo sapiens) (UniProt P11229); assay: Cholinergic receptor muscarinic 1 (CHRM1) small molecule agonists, cell-based qHTS assay (AID 1963589); further: nearly all actives have a fitted effect of over 35% in size
Procedure, shortened: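 Fluorescent calcium dye reports M1 activation in stably transfected CHO cells. Compounds, 15 concentrations, added after 1 h dye loading at 37 C; kinetic reading at 1 sec intervals.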

[16] = p53 small molecule agonists, cell-based qHTS assay with human liver microsomes: qHTS cell viability counter screen (AID 1963579); further: nearly all actives have a fitted effect of over 45% in size
Procedure, shortened: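 Metabolic activation used human liver microsomes and NADPH, both 0.5 mg/mL final, over 16 hours at 37 C on p53RE-bla cells (4,000/well). Cytotoxicity measured by CellTiter-Glo luminescence, 30 min at room temperature.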

[17] = target: Beta-2 adrenergic receptor (Homo sapiens) (UniProt P07550); assay: Adrenergic beta2 receptor (ADRB2) small molecule antagonists, cell-based qHTS assay (AID 1963592); further: series mostly up to about 92 µM; nearly all actives have a fitted effect of over 50% in size
Procedure, shortened: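 Assay format: CHO-ADRB2 cells, 18-20hr seeding at 37C/5% CO2, then compound plus 1nM isoproterenol agonist mix for 0.5hr RT. Homogeneous time-resolved fluorescence cAMP detection after 1hr, expressed as 665/615 nm ratio.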

[18] = target: Beta-2 adrenergic receptor (Homo sapiens) (UniProt P07550); assay: Adrenergic beta2 receptor (ADRB2) small molecule agonists, cell-based qHTS assay (AID 1963593);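 further: CHO cells stably overexpressing human ADRB2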
Procedure, shortened: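 CHO cells stably over-expressing ADRB2 were plated overnight at 37C, then dosed with compounds plus a stimulation mix containing 100uM IBMX and 25uM Ro-20-1724 for 0.5hr at room temperature. cAMP was measured by HTRF competition, 1hr.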

Measured: Potency

Sequence of Beta-2 adrenergic receptor (Homo sapiens) (P07550 whole entry, looked up): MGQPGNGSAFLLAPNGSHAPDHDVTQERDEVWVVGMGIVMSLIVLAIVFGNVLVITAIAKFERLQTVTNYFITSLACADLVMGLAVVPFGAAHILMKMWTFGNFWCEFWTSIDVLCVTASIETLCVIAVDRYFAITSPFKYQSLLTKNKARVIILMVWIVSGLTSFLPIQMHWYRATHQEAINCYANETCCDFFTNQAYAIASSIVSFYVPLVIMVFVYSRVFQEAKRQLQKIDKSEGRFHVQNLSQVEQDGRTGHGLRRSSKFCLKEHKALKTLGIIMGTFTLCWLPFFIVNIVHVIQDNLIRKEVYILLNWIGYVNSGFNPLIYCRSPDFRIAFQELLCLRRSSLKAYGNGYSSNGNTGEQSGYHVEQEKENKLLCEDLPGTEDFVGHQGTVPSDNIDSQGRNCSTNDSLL
Sequence of KiSS-1 receptor (Homo sapiens) (Q969F8 whole entry, looked up): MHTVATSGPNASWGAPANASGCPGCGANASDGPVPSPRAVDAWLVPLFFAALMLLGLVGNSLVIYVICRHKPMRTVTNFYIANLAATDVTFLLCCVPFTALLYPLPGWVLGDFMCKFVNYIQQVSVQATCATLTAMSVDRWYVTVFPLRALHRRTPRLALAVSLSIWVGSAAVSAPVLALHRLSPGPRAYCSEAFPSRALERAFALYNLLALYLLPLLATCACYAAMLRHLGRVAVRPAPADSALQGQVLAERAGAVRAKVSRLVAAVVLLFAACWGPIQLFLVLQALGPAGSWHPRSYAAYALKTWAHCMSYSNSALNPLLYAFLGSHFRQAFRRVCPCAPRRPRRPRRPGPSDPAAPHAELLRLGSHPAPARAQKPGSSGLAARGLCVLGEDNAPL
Sequence of Gonadotropin-releasing hormone receptor (Homo sapiens) (P30968 whole entry, looked up): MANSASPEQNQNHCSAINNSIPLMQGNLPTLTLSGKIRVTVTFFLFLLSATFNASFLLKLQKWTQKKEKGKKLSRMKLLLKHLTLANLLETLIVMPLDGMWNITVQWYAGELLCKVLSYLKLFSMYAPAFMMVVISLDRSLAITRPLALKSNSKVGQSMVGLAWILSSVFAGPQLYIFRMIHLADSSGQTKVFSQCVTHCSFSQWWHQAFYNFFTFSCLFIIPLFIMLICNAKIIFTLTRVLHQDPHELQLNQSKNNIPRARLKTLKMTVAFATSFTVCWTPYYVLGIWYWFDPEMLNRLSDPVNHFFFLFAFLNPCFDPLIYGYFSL
Sequence of Muscarinic acetylcholine receptor M1 (Homo sapiens) (P11229 whole entry, looked up): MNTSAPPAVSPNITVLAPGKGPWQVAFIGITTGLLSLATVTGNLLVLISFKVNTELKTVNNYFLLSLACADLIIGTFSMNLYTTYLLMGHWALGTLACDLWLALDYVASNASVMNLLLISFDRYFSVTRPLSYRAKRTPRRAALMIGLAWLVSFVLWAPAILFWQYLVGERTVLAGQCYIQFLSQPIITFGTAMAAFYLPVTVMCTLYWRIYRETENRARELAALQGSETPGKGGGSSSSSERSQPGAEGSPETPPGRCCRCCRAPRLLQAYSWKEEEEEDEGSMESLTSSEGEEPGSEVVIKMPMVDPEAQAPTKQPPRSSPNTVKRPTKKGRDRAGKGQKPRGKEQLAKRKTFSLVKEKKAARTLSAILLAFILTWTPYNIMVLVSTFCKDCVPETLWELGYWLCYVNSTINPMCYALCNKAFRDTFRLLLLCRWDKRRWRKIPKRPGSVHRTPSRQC
Sequence of D(2) dopamine receptor (Homo sapiens) (P14416 whole entry, looked up): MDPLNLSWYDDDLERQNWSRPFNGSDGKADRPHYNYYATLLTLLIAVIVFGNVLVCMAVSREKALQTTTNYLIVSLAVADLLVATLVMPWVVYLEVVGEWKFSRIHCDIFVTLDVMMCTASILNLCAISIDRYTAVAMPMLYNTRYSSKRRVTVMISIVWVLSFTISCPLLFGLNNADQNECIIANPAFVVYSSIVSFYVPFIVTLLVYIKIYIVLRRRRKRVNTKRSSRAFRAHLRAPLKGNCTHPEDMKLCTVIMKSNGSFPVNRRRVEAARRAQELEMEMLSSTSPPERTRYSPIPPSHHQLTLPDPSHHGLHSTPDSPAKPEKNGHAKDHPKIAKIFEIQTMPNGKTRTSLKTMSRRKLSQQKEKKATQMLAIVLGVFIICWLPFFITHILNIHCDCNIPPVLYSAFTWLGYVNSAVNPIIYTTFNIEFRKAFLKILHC
Sequence of 5-hydroxytryptamine receptor 2A (Homo sapiens) (P28223 whole entry, looked up): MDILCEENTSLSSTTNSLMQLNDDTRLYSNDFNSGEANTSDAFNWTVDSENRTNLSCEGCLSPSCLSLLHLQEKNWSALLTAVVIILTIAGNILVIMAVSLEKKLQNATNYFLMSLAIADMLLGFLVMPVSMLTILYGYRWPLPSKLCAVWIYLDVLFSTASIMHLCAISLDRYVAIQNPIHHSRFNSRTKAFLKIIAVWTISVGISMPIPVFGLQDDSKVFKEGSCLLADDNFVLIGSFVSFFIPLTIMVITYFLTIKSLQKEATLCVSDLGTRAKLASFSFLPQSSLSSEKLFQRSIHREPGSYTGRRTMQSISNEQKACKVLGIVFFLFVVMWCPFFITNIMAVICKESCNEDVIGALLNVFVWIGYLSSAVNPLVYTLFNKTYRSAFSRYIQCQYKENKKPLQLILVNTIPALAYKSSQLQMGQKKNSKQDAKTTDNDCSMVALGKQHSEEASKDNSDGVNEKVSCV

Nc1ccn([C@@H]2O[C@H](CO)[C@@H](O)[C@@H]2O)c(=O)n1
not listed: [12] | [13] | [14] | [15] | [16] | [17] | [18]
inactive: all other assays above

CCCCCCCCCCCCC1CO1 (stereo not drawn)
not listed: [16] | [17] | [18]
inactive: all other assays above

CCOC(C)OCC
not listed: [6] | [7] | [11]
inactive: all other assays above

Nc1cccc(O)c1
not listed: [16]
inactive: all other assays above

Cc1ccccc1Br
not listed: [16] | [17] | [18]
inactive: all other assays above

CCCCOC(=O)CCC(C)=O
not listed: [16] | [18]
inactive: all other assays above

Cc1cccc(C)c1NC(=O)CN(CC(=O)O)CC(=O)O
not listed: [13] | [16] | [18]
inactive: all other assays above

S=C([S-])NCCNC(=S)[S-].S=C([S-])NCCNC(=S)[S-].[Mn+2].[Zn+2]
not listed: [9] | [11] | [12] | [16] | [18]
inactive: all other assays above

CC(N)=O
not listed: [16] | [18]
inactive: all other assays above
